PMC7862700, “An all-to-all approach to the identification of sequence-specific readers for epigenetic DNA modifications on cytosine”

Target: T1, FEV (Homo sapiens, UniProt Q99581 1-238)
T1 sequence: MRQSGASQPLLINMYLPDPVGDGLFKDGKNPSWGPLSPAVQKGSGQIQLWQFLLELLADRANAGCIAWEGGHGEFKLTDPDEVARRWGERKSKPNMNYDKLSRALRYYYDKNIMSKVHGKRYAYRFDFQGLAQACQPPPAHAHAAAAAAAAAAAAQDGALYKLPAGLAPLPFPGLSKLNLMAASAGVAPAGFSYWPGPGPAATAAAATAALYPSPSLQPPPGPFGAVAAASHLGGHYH
Test: DAPPL (digital affinity profiling via proximity ligation, sequencing); 10 mM Tris-HCl pH 7.5, 50 mM NaCl, 1 mM DTT, 4% glycerol, room temperature, 30 min; GST-TFs on glutathione beads, 16-mer random dsDNA library, 0.1% formaldehyde crosslink after washing; high values mean tight binding
Conditions: protein: recombinant; tags: N-terminal GST; dsDNA, one strand shown
Procedure, shortened: (§1)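 GST fusions of human transcription factors were expressed in yeast and captured with glutathione beads. Once given DNA barcodes and pooled alongside a tag-only sample, they were incubated for 30 min at room temperature with 200 nmole of a random double-stranded 16-mer DNA library in Tris/NaCl/DTT/glycerol buffer, then washed, crosslinked (0.1% formaldehyde), proximity-ligated, PCR-amplified and sequenced on an Illumina NextSeq500. The binding signal of each hexamer is its read frequency for a factor divided by its frequency for the tag-only sample.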

Row | Sequence | binding signal
1 | CCACCA | 1.04 fold enrichment (6-mer frequency, TF over GST control)
2 | GCCACA | 1.06 fold enrichment (6-mer frequency, TF over GST control)
3 | CGGTCC | 1.06 fold enrichment (6-mer frequency, TF over GST control)
4 | GGCAGC | 1.02 fold enrichment (6-mer frequency, TF over GST control)
5 | GTTGCC | 1.02 fold enrichment (6-mer frequency, TF over GST control)
6 | TGGGAC | 1 fold enrichment (6-mer frequency, TF over GST control)

Target: T2, ELK4 (Homo sapiens, UniProt P28324-2 1-405)
T2 sequence: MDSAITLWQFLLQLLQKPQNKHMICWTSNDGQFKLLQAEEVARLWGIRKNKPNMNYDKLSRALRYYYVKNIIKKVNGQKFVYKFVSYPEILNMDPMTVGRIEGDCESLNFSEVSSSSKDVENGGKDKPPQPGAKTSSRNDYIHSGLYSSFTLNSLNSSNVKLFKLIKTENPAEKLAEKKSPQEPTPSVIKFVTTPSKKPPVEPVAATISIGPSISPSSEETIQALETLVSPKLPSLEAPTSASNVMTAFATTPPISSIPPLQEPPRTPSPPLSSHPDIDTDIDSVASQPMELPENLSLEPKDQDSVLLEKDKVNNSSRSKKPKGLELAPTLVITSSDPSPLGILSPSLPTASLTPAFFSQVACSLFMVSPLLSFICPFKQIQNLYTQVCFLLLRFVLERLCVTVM
Test: as above
Conditions: protein: recombinant; tags: N-terminal GST; dsDNA, one strand shown
Procedure, shortened: as §1

Row | Sequence | binding signal
7 | GTGGTA | 1.02 fold enrichment (6-mer frequency, TF over GST control)
8 | GGCTGC | 1 fold enrichment (6-mer frequency, TF over GST control)
9 | CAGTAT | 1.06 fold enrichment (6-mer frequency, TF over GST control)
10 | AAAGTC | 1.08 fold enrichment (6-mer frequency, TF over GST control)
11 | GCGTCA | 1.01 fold enrichment (6-mer frequency, TF over GST control)
12 | GCGTTA | 1.02 fold enrichment (6-mer frequency, TF over GST control)
13 | CCACCA | 1.14 fold enrichment (6-mer frequency, TF over GST control)
14 | GTGCAA | 1.05 fold enrichment (6-mer frequency, TF over GST control)
15 | GTCATT | 1.03 fold enrichment (6-mer frequency, TF over GST control)
16 | TCAGTA | 1.01 fold enrichment (6-mer frequency, TF over GST control)
17 | CGGTCC | 1.08 fold enrichment (6-mer frequency, TF over GST control)
18 | GACCAA | 1.01 fold enrichment (6-mer frequency, TF over GST control)
19 | GATACC | 1.01 fold enrichment (6-mer frequency, TF over GST control)
20 | ACACAG | 1.12 fold enrichment (6-mer frequency, TF over GST control)
21 | GATCCG | 1 fold enrichment (6-mer frequency, TF over GST control)
22 | GTTGTG | 1.07 fold enrichment (6-mer frequency, TF over GST control)

Row | Sequence | binding signal
23 | ACGCGT | 1.1 fold enrichment (6-mer frequency, TF over GST control)
24 | GTAACG | 1.03 fold enrichment (6-mer frequency, TF over GST control)
25 | AAGCCA | 1.02 fold enrichment (6-mer frequency, TF over GST control)
26 | TCTGAG | 1.08 fold enrichment (6-mer frequency, TF over GST control)
27 | CAACGG | 1.01 fold enrichment (6-mer frequency, TF over GST control)
28 | CCATAG | 1.06 fold enrichment (6-mer frequency, TF over GST control)
29 | GTTGCC | 1.07 fold enrichment (6-mer frequency, TF over GST control)
30 | TGAACG | 1.02 fold enrichment (6-mer frequency, TF over GST control)
31 | GGCCTG | 1.08 fold enrichment (6-mer frequency, TF over GST control)
32 | GCGCAC | 1.07 fold enrichment (6-mer frequency, TF over GST control)
33 | CAAGCC | 1.07 fold enrichment (6-mer frequency, TF over GST control)
34 | TGGGAC | 1.03 fold enrichment (6-mer frequency, TF over GST control)
35 | GTAGCG | 1.01 fold enrichment (6-mer frequency, TF over GST control)
36 | GTGTTG | 1.06 fold enrichment (6-mer frequency, TF over GST control)
37 | TGTTAG | 1.13 fold enrichment (6-mer frequency, TF over GST control)
38 | GCATAT | 1.07 fold enrichment (6-mer frequency, TF over GST control)

Target: T3, ETV2 (Homo sapiens, UniProt O00321 1-342)
T3 sequence: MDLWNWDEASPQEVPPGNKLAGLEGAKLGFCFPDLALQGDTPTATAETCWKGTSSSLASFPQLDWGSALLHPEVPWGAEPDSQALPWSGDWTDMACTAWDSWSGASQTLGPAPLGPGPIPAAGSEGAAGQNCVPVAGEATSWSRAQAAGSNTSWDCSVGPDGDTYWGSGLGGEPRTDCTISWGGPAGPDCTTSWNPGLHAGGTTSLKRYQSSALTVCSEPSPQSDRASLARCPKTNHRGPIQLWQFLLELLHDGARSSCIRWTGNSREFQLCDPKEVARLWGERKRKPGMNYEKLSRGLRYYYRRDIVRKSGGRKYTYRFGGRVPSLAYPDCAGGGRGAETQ
Test: as above
Conditions: protein: recombinant; tags: N-terminal GST; dsDNA, one strand shown
Procedure, shortened: as §1

Row | Sequence | binding signal
39 | CAGTAT | 1.08 fold enrichment (6-mer frequency, TF over GST control)
40 | GCGTCA | 1.06 fold enrichment (6-mer frequency, TF over GST control)
41 | TCAGTA | 1.03 fold enrichment (6-mer frequency, TF over GST control)
42 | GATACC | 1 fold enrichment (6-mer frequency, TF over GST control)
43 | GTAACG | 1.08 fold enrichment (6-mer frequency, TF over GST control)
44 | GGCAGC | 1.02 fold enrichment (6-mer frequency, TF over GST control)
45 | AGCAAG | 1.02 fold enrichment (6-mer frequency, TF over GST control)
46 | CCATAG | 1.01 fold enrichment (6-mer frequency, TF over GST control)
47 | TGAACG | 1.02 fold enrichment (6-mer frequency, TF over GST control)
48 | GGCCTG | 1.06 fold enrichment (6-mer frequency, TF over GST control)
49 | CAAGCC | 1.06 fold enrichment (6-mer frequency, TF over GST control)
50 | TGGGAC | 1.14 fold enrichment (6-mer frequency, TF over GST control)
51 | TGTTAG | 1.03 fold enrichment (6-mer frequency, TF over GST control)
52 | GCATAT | 1.02 fold enrichment (6-mer frequency, TF over GST control)
